{"source": "PubChem BioAssay (NCI)", "note": "About 83,000 compounds went through this panel and 20% of them were active in at least one assay; those are over-represented in the sample as a whole.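 Single-concentration screen, 48 h exposure, 96-well plates. Endpoint: percent growth. Below 10 = active.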 Values without a mark were called inactive. Calls of active or inactive are those of the source."}
{"tested_on": "SK-MEL-2 melanoma", "assay": "NCI-60 one-dose screen, 48 h (100 = growth as untreated, 0 = no growth, -100 = all killed)", "conditions": "10 µM unless noted"}
{"smiles": "CC1(C)OC2COC3(C(=O)O)OC(C)(C)OC3C2O1", "note": "(stereo unspecified)", "growth": "93.1%"}
{"smiles": "Cc1ccc(Cn2c(-c3cccs3)nc3ccccc32)cc1", "growth": "101%"}
{"smiles": "COc1cc2c(cc1OC)C1(C)N(CC2)C(=O)OC1(C)C", "note": "(stereo unspecified)", "growth": "120%"}
{"smiles": "Cc1cc(-c2ccccc2)c(C)n1Cc1ccc(Cl)cc1", "growth": "31.2%"}
{"smiles": "CCN(Cc1ccccc1)c1ccc(SC#N)cc1", "growth": "104%"}
{"smiles": "O=C1Nc2ccc(Br)cc2C1=N/C=c1\\[nH]c(=O)/c(=C/c2ccc(Cl)cc2)s1", "growth": "99.7%"}
{"smiles": "COc1ccc(-c2nc(-c3ccccc3)c(-c3ccccc3)n2C2CC2)cc1OC1CCCCC1", "growth": "87.3%"}
{"smiles": "CC(=O)Nc1ccc(S(=O)(=O)N2C(=O)CCC2C(=O)Nc2ccccc2)cc1", "note": "(stereo unspecified)", "growth": "43.9%"}
{"smiles": "COc1cc(CNC(=O)CCSc2nc3ccccc3c(=O)n2Cc2cc(OC)c(OC)c(OC)c2)cc(OC)c1OC", "growth": "-9.25% (active)"}
{"smiles": "O=C(CN1CCN(c2cc3c(cc2F)c(=O)c(C(=O)O)cn3C2CC2)CC1)Nc1ccc(C(=O)/C=C/c2ccccc2)cc1", "growth": "53.7%"}
{"smiles": "CC(C)N(Cc1ccc(CN(C(=O)CCl)C(C)C)cc1)C(=O)CCl", "growth": "44.9%"}
{"smiles": "COc1ccc(/C=C/c2cc(N3CCOCC3)c3cc(F)c(F)cc3n2)cc1OC", "growth": "45%"}
{"smiles": "COc1cccc(-n2cc(-c3nc(Cl)c4ccccc4n3)nn2)c1", "growth": "89.5%"}
{"smiles": "CCNC(=O)C1CCCN1C(=O)C(CCCN=C(N)N)NC(=O)C(CC(C)C)NC(=O)C(CC(C)C)NC(=O)C(Cc1ccc(O)cc1)NC(=O)C(CO)NC(=O)C(Cc1c[nH]c2ccccc12)NC(=O)C(Cc1cnc[nH]1)NC(=O)C1CCC(=O)N1", "note": "(stereo unspecified)", "growth": "102%"}
{"smiles": "Nc1c(C(=O)Nc2cccc(Cl)c2Cl)sc2nc3c(cc12)C(=O)CCC3", "growth": "38%"}
{"smiles": "COc1cc(C2C=C(C)N=C3SC(C)=NN32)cc(OC)c1OC", "note": "(stereo unspecified)", "growth": "107%"}
{"smiles": "Nc1c(C(=O)Nc2cccc(C(F)(F)F)c2)sc2nc3c(cc12)CCCCCC3", "growth": "51.4%"}
{"smiles": "O=Nc1c(-c2c(O)[nH]c3ccc([N+](=O)[O-])cc23)[nH]c2ccc(O)cc12", "growth": "-55% (active)"}
{"smiles": "c1cc(-c2ccc3c(c2)OCO3)n2nccc2n1", "growth": "108%"}
{"smiles": "Nc1c(C(=O)Nc2cccc([N+](=O)[O-])c2)sc2nc3c(cc12)C(O)CCC3", "note": "(stereo unspecified)", "growth": "26.2%"}
{"smiles": "CCn1cc(C(=O)O)c(=O)c2cc(F)c(N3CCN(S(=O)(=O)c4ccc(Cl)cc4Cl)CC3)cc21", "growth": "-18.1% (active)"}
{"smiles": "CN1C(=O)[C@H]2c3c1cccc3[C@@]13NC(=O)O[C@H]1[C@H](CCC3(C)C)C2(C)C", "growth": "92.8%"}
{"smiles": "CN1CCN(c2ccc3cc(-c4nc5ccccc5[nH]4)c(=O)oc3c2)CC1", "growth": "105%"}
{"smiles": "Cc1ccc(Cn2c(-c3nonc3N)nc3ccccc32)cc1", "growth": "78.2%"}
{"smiles": "CCc1cccc(C)c1NC(=O)c1sc2nc3c(cc2c1N)C(=O)CCC3", "growth": "27.5%"}
{"smiles": "COc1cc(-c2cc(/C=C3\\CCCCC3=O)[nH]n2)cc(OC)c1OC", "growth": "94.7%"}
{"smiles": "FC(F)(F)c1cccc(-n2nnc3cnc(Nc4ccc(N5CCCCC5)cc4)nc32)c1", "growth": "96.8%"}
{"smiles": "Cc1ccc(OCCn2c(C)nn(-c3ccc(Cl)cc3)c2=O)cc1", "growth": "146%"}
{"smiles": "CN1CCN(CCCOc2ccc3nc(Nc4ccc(C(F)(F)F)c(Cl)c4)ccc3c2)CC1", "growth": "8.88% (active)"}
{"smiles": "COc1cc(Cn2c(SCC(=O)Nc3cc(OC)c(OC)c(OC)c3)nc3ccccc3c2=O)cc(OC)c1OC", "growth": "75.1%"}
{"smiles": "c1ccc(CCn2nnc3c(Nc4ccc(N5CCOCC5)cc4)ncnc32)cc1", "growth": "105%"}
{"smiles": "CCCC1OC(c2ccc(C(C)C)cc2)OCC1CC", "note": "(stereo unspecified)", "growth": "98.4%"}
{"smiles": "Oc1ccc(N=Cc2ccccc2)cc1", "growth": "94%"}
{"smiles": "COc1cccc(NC(=O)c2sc3nc4c(cc3c2N)CCCC4)c1", "growth": "33.7%"}
{"smiles": "Cn1cc(C=O)c2ccccc21", "growth": "109%"}
{"smiles": "O=C1CCCCN1CCCCC#Cc1ccccc1C#Cc1ccc([N+](=O)[O-])cc1", "growth": "5.87% (active)"}
{"smiles": "O=C(c1ccncc1)N1N=C(c2ccc(Cl)cc2)CC1c1c[nH]c2ccccc12", "note": "(stereo unspecified)", "growth": "83%"}
{"smiles": "Cc1cc2c(c(=O)o1)C(c1ccc(OC(=O)N3CCOCC3)cc1)C(C#N)=C(N)O2", "note": "(stereo unspecified)", "growth": "91.3%"}
{"tested_on": "SN12C renal", "assay": "NCI-60 one-dose screen, 48 h (100 = growth as untreated, 0 = no growth, -100 = all killed)", "conditions": "10 µM unless noted"}
{"smiles": "CC1(C)OC2COC3(C(=O)O)OC(C)(C)OC3C2O1", "note": "(stereo unspecified)", "growth": "91.4%"}
{"smiles": "Cc1ccc(Cn2c(-c3cccs3)nc3ccccc32)cc1", "growth": "98.6%"}
{"smiles": "COc1cc2c(cc1OC)C1(C)N(CC2)C(=O)OC1(C)C", "note": "(stereo unspecified)", "growth": "101%"}
{"smiles": "Cc1cc(-c2ccccc2)c(C)n1Cc1ccc(Cl)cc1", "growth": "49.3%"}
{"smiles": "CCN(Cc1ccccc1)c1ccc(SC#N)cc1", "growth": "87.9%"}
{"smiles": "O=C1Nc2ccc(Br)cc2C1=N/C=c1\\[nH]c(=O)/c(=C/c2ccc(Cl)cc2)s1", "growth": "102%"}
{"smiles": "COc1ccc(-c2nc(-c3ccccc3)c(-c3ccccc3)n2C2CC2)cc1OC1CCCCC1", "growth": "73.3%"}
{"smiles": "CC(=O)Nc1ccc(S(=O)(=O)N2C(=O)CCC2C(=O)Nc2ccccc2)cc1", "note": "(stereo unspecified)", "growth": "40.4%"}
{"smiles": "COc1cc(CNC(=O)CCSc2nc3ccccc3c(=O)n2Cc2cc(OC)c(OC)c(OC)c2)cc(OC)c1OC", "growth": "50.7%"}
{"smiles": "O=C(CN1CCN(c2cc3c(cc2F)c(=O)c(C(=O)O)cn3C2CC2)CC1)Nc1ccc(C(=O)/C=C/c2ccccc2)cc1", "growth": "11.3%"}
{"smiles": "CC(C)N(Cc1ccc(CN(C(=O)CCl)C(C)C)cc1)C(=O)CCl", "growth": "15.4%"}
{"smiles": "COc1ccc(/C=C/c2cc(N3CCOCC3)c3cc(F)c(F)cc3n2)cc1OC", "growth": "44.4%"}
{"smiles": "COc1cccc(-n2cc(-c3nc(Cl)c4ccccc4n3)nn2)c1", "growth": "95.2%"}
{"smiles": "CCNC(=O)C1CCCN1C(=O)C(CCCN=C(N)N)NC(=O)C(CC(C)C)NC(=O)C(CC(C)C)NC(=O)C(Cc1ccc(O)cc1)NC(=O)C(CO)NC(=O)C(Cc1c[nH]c2ccccc12)NC(=O)C(Cc1cnc[nH]1)NC(=O)C1CCC(=O)N1", "note": "(stereo unspecified)", "growth": "112%"}
{"smiles": "Nc1c(C(=O)Nc2cccc(Cl)c2Cl)sc2nc3c(cc12)C(=O)CCC3", "growth": "86.8%"}
{"smiles": "COc1cc(C2C=C(C)N=C3SC(C)=NN32)cc(OC)c1OC", "note": "(stereo unspecified)", "growth": "109%"}
{"smiles": "Nc1c(C(=O)Nc2cccc(C(F)(F)F)c2)sc2nc3c(cc12)CCCCCC3", "growth": "5.73% (active)"}
{"smiles": "O=Nc1c(-c2c(O)[nH]c3ccc([N+](=O)[O-])cc23)[nH]c2ccc(O)cc12", "growth": "23.7%"}
{"smiles": "c1cc(-c2ccc3c(c2)OCO3)n2nccc2n1", "growth": "108%"}
{"smiles": "Nc1c(C(=O)Nc2cccc([N+](=O)[O-])c2)sc2nc3c(cc12)C(O)CCC3", "note": "(stereo unspecified)", "growth": "65.8%"}
{"smiles": "CCn1cc(C(=O)O)c(=O)c2cc(F)c(N3CCN(S(=O)(=O)c4ccc(Cl)cc4Cl)CC3)cc21", "growth": "10.3%"}
{"smiles": "CN1C(=O)[C@H]2c3c1cccc3[C@@]13NC(=O)O[C@H]1[C@H](CCC3(C)C)C2(C)C", "growth": "93.3%"}
{"smiles": "CN1CCN(c2ccc3cc(-c4nc5ccccc5[nH]4)c(=O)oc3c2)CC1", "growth": "93.7%"}
{"smiles": "Cc1ccc(Cn2c(-c3nonc3N)nc3ccccc32)cc1", "growth": "96.3%"}
{"smiles": "CCc1cccc(C)c1NC(=O)c1sc2nc3c(cc2c1N)C(=O)CCC3", "growth": "51.5%"}
{"smiles": "COc1cc(-c2cc(/C=C3\\CCCCC3=O)[nH]n2)cc(OC)c1OC", "growth": "93.8%"}
{"smiles": "FC(F)(F)c1cccc(-n2nnc3cnc(Nc4ccc(N5CCCCC5)cc4)nc32)c1", "growth": "91%"}
{"smiles": "Cc1ccc(OCCn2c(C)nn(-c3ccc(Cl)cc3)c2=O)cc1", "growth": "105%"}
{"smiles": "CN1CCN(CCCOc2ccc3nc(Nc4ccc(C(F)(F)F)c(Cl)c4)ccc3c2)CC1", "growth": "25%"}
{"smiles": "COc1cc(Cn2c(SCC(=O)Nc3cc(OC)c(OC)c(OC)c3)nc3ccccc3c2=O)cc(OC)c1OC", "growth": "82%"}
{"smiles": "c1ccc(CCn2nnc3c(Nc4ccc(N5CCOCC5)cc4)ncnc32)cc1", "growth": "92.1%"}
{"smiles": "CCCC1OC(c2ccc(C(C)C)cc2)OCC1CC", "note": "(stereo unspecified)", "growth": "105%"}
{"smiles": "Oc1ccc(N=Cc2ccccc2)cc1", "growth": "96.5%"}
{"smiles": "COc1cccc(NC(=O)c2sc3nc4c(cc3c2N)CCCC4)c1", "growth": "58.9%"}
{"smiles": "Cn1cc(C=O)c2ccccc21", "growth": "91.7%"}
{"smiles": "O=C1CCCCN1CCCCC#Cc1ccccc1C#Cc1ccc([N+](=O)[O-])cc1", "growth": "67.4%"}
{"smiles": "O=C(c1ccncc1)N1N=C(c2ccc(Cl)cc2)CC1c1c[nH]c2ccccc12", "note": "(stereo unspecified)", "growth": "92.9%"}
{"smiles": "Cc1cc2c(c(=O)o1)C(c1ccc(OC(=O)N3CCOCC3)cc1)C(C#N)=C(N)O2", "note": "(stereo unspecified)", "growth": "108%"}
